Source: the supplement of paper PMC10981050
Several values for one entry are separate records, joined by “and”; a condition that tells them apart may be missing. Equal values may be shown once. Where a name gives a salt, the structure may show the parent alone.

Legend:
Assay in all cases: cell viability relative to vehicle control; higher = less cytotoxic
Conditions in all cases: 10 µM
K562 = system: K562
Method in brief: (§1)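 Four leukaemia lines, as CRISPR-edited mutant clones and isogenic wild-type clones, were tested against Selleck bioactive, kinase and epigenetic probe libraries after removal of identity-inconsistent compounds. Cells were exposed to a single 10 µM dose for 48 h, and CellTiter-Glo luminescence was then read. Viability was calculated relative to the on-plate vehicle control.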

MARIMO = system: MARIMO
Method in brief: as §1

MOLM14 = system: MOLM14
Method in brief: as §1

OCI-AML2 = system: OCI-AML2
Method in brief: as §1

| Compound | cell viability (K562; SRSF2 genotype: SRSF2 P95H/wt) | cell viability (K562; SRSF2 genotype: SRSF2 wt/wt) | cell viability (MARIMO; SRSF2 genotype: SRSF2 P95H/wt) | cell viability (MARIMO; SRSF2 genotype: SRSF2 wt/wt) | cell viability (MOLM14; SRSF2 genotype: SRSF2 P95H/wt) | cell viability (MOLM14; SRSF2 genotype: SRSF2 wt/wt) | cell viability (OCI-AML2; SRSF2 genotype: P95H/wt) | cell viability (OCI-AML2; SRSF2 genotype: wt/wt) |
| --- | --- | --- | --- | --- | --- | --- | --- | --- |
| C[C@@H]1CCC=C2C(=O)C[C@H]3OOC(C)(C)[C@H]3[C@]21C [Nardosinone] | 85.3% and 82.5% | 83.5% | 84.7% | 92.8% | 89.8% | 91.4% | 92.9% | 102% |
| C=C1C[C@@H]2[C@H](CC[C@]3(C)C(=O)CC[C@@H]23)[C@@]2(C)C=CC(=O)C=C12 [Exemestane] | 93.7% and 96.7% | 100% | 82.8% | 92.6% | 80.3% | 94.3% | 90.2% | 91.2% |
| CC(C)=CCCC(C)(O)C1CCC2(C)C1C(O)CC1C3(C)CCC(OC4OC(CO)C(O)C(O)C4O)C(C)(C)C3CCC12C [(20R)Ginsenoside Rh2] | 90.5% and 92.8% | 96% | 101% | 102% | 102% | 96% | 98.5% | 106% |
| C[C@]12CC[C@H]3[C@@H](CC[C@@]45O[C@@H]4C(O)=C(C#N)C[C@]35C)[C@@H]1CC[C@@H]2O [Trilostane] | 92.4% and 94.7% | 97.6% | 87.4% | 92.5% | 95.4% | 102% | 123% | 118% |
| O=C(O)CNC(=O)c1c(O)c2ccccc2n(Cc2ccccc2)c1=O | 95.1% and 95.2% | 101% | 94.3% | 100% | 99.8% | 101% | 103% | 96.5% |
| CCc1c2c(nc3ccccc13)-c1cc3c(c(=O)n1C2)COC(=O)[C@]3(O)CC [7-Ethylcamptothecin] | 7.64% and 19.6% | 10.4% | 5.75% | 3.52% | 0.48% | 0.48% | 0.36% | 0.82% |
| CNCC(O)c1ccc(O)cc1 (stereo not drawn) [Synephrine HCl] | 102% and 114% | 108% | 110% | 99.8% | 104% | 111% | 108% | 101% |
| ClCCN(Cc1ccccc1)Cc1ccccc1 [Dibenamine Hydrochloride] | 103% and 95.7% | 91.5% | 94.9% | 104% | 94.8% | 103% | 83.5% | 89.3% |
| O=C1CCC[C@@H]2[C@H]3CCCN4CCC[C@H](CN12)[C@@H]34 [Sophoridine] | 104% and 100% | 105% | 108% | 113% | 103% | 108% | 100% | 101% |
| C[C@H]1CC[C@@H]2N(C1)C[C@H]1[C@@H]3C[C@H]4[C@@H](C[C@H](O)[C@H]5C[C@@H](O)CC[C@@]54C)[C@@H]3CC[C@@H]1[C@]2(C)O [Peimine] | 110% and 102% | 95.8% | 97.3% | 104% | 104% | 98.6% | 99.6% | 106% |
| C/C=C\c1cc(OC)c(OC)cc1OC [Beta-Asarone] | 106% and 104% | 104% | 98% | 102% | 104% | 104% | 104% | 105% |
| NCCc1ccccc1 [2-Phenylethylamine hydrochloride] | 105% and 104% | 104% | 103% | 105% | 104% | 106% | 112% | 117% |
| O=C1CC[C@@]2(O)[C@H]3Cc4ccc(O)c5c4[C@@]2(CCN3CC2CC2)[C@H]1O5 [Naltrexone HCl] | 98.5% and 105% | 97.7% | 98.8% | 103% | 99.9% | 103% | 106% | 99.8% |
| CC(=O)O[C@@H]1[C@H]2[C@@H](OC(=O)Cc3ccccc3)[C@@H](C)C[C@]2(OC(C)=O)C(=O)/C(C)=C/[C@@H]2[C@H](CC[C@]13CO3)C2(C)C [Euphorbia factor L1] | 105% and 96.6% | 100% | 89.8% | 102% | 102% | 104% | 95.9% | 105% |
| CC(C)(C)[C@]1(O)CC2OC(=O)CC23C(=O)OC2OC(=O)[C@H](O)C231 (stereo partly drawn) [Bilobalide] | 108% and 105% | 98% | 96.9% | 116% | 104% | 104% | 98.1% | 109% |
| C/C(O)=C(\C#N)C(=O)Nc1cc(Br)ccc1Br | 88.8% and 87.1% | 89.1% | 88.4% | 96.5% | 78.9% | 93.7% | 86.1% | 87.7% |
| Cc1cc(C(=O)CN2CCCC2)c(C)n1-c1ccc(F)cc1 | 93.7% and 94% | 89.1% | 80.6% | 98.2% | 83.7% | 94.7% | 88.4% | 85.8% |
| CC(C)=CCC[C@]1(C)C=Cc2c(O)c3c(c(CC=C(C)C)c2O1)O[C@]12C(=C[C@@H]4C[C@H]1C(C)(C)O[C@@]2(C/C=C(/C)C(=O)O)C4=O)C3=O [Gambogic Acid] | 1.29% and 0.59% | 0.98% | 0.39% | 0.5% | 0.42% | 0.51% | 0.38% | 0.45% |
| O=C(O[C@H]1C[C@H]2CC[C@@H](C1)[N+]21CCCC1)C(O)(c1ccccc1)c1ccccc1 [Trospium chloride (Sanctura)] | 98.8% and 100% | 95.7% | 101% | 102% | 99.4% | 102% | 102% | 102% |
| O=c1ccc2c(O)c3ccoc3cc2o1 [Bergaptol] | 108% and 106% | 116% | 105% | 95.6% | 113% | 107% | 106% | 97.5% |
| C=C1CCC2C(/C=C(\C)C(=O)C3(OC(C)=O)CC(C)C(OC(=O)c4ccccc4)C3C1OC(C)=O)C2(C)C (stereo not drawn) [Euphorbia factor L3] | 48% and 62.5% | 59.5% | 34.8% | 33.8% | 47.6% | 32.9% | 65.8% | 22.4% |
